Results taken from the supplement of paper PMC7156485.
“And” between values parts separate entries of the source, which are not always exact repeats. Identical values can stand only once. ± gives the standard deviation of the averaged measurements.

Columns and labels:
Settings in all cases: concentration: 10 µM; 24 h
[1] = test system: HCC1569; assay: cell number relative to DMSO (% of DMSO); higher = more cells (less growth inhibition / toxicity)
In short: (§1)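 HCC1569 and TDF cells were seeded at 800 per well in 384-well plates in RPMI with 10% FBS and treated with compounds at 10 µM for 24 h at 37 °C, in triplicate. After fixation in 3.7% formaldehyde, cells were stained with a rabbit anti-H1.0 antibody, an AlexaFluor 647 secondary and DAPI, and six fields per well were imaged at ×10. H1.0 nuclear intensity or cell number is given as percent of the plate control, using the median of replicates, with HCC1569 values smoothed for positional effects.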

[2] = test system: TDF; assay: as above
In short: as §1

[3] = test system: TDF; assay: H1.0 immunofluorescence intensity relative to DMSO (% of DMSO); higher = stronger H1.0 induction, active = 120 or more
In short: as §1

[4] = test system: HCC1569; assay: H1.0 immunofluorescence intensity relative to DMSO (% of DMSO); higher = stronger H1.0 induction, active = 140 or more
In short: as §1
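Wherever H1.0 immunofluorescence intensity relative to DMSO is given: TDF is a line of transformed human dermal fibroblasts of mesenchymal origin.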
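Wherever cell number relative to DMSO is given: TDF denotes transformed human dermal fibroblasts of mesenchymal origin.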

Row | Structure (SMILES) | cell number [1] | cell number [2] | H1.0 immunofluorescence intensity [3] | H1.0 immunofluorescence intensity [4]
1 | COc1nccc(-c2c(-c3ccc(F)cc3)ncn2C2CCNCC2)n1 | 93.7 | 104 | 84.3 (inactive) | 99.5 (inactive)
2 | CCCCCC(O)c1cccc(OCc2ccc3ccccc3n2)c1 (centres undefined) | 103 and 102 | 107 and 102 | 104 (inactive) and 91.2 (inactive) | 110 (inactive) and 101 (inactive)
3 | CC1C(=O)OC2C(O)C34C5CC(C(C)(C)C)C36C(OC(=O)C6O)OC4(C(=O)O5)C12O (centres undefined) [Ginkgolide B] | 104 | 104 | 101 (inactive) | 82.4 (inactive)
4 | Cn1c(=O)c(-c2c(Cl)cccc2Cl)cc2cnc(Nc3ccc(N4CCOCC4)cc3)nc21 | 52.7 | 21.9 | 154 (active) | 88.3 (inactive)
5 | O=C(CCN1CCN(C(=O)OCc2cc(Cl)cc(Cl)c2)CC1)c1ccc2[nH]c(=O)oc2c1 | 70.5 | 104 | 87.1 (inactive) | 168 (active)
6 | COc1ccc(S(=O)(=O)N2CCC[C@H]2C(=O)Nc2cc(C)cc(C)c2)cc1 | 101 | 113 | 95.5 (inactive) | 102 (inactive)
7 | CC(C)CC(NC(=O)C1OC1C(=O)O)C(=O)NCCCCN=C(N)N (centres undefined) | 99.92 ± 0.64 | 96.3 ± 6.9 | 97.7 (inactive) | 97.3 (inactive)
8 | Cc1c(Cl)cccc1Nc1ccccc1C(=O)O [Tolfenamic acid] | 105 | 105 | 104 (inactive) | 95 (inactive)
9 | CC(C)c1ccc2oc3nc(N)c(C(=O)O)cc3c(=O)c2c1 | 104 | 109 | 97.3 (inactive) | 92.5 (inactive)
10 | Oc1ccc(-c2c(-c3ccccc3)nn3c(C(F)(F)F)cc(C(F)(F)F)nc23)cc1 | 67.9 | 12.4 | 154 (active) | 143 (active)
11 | Cc1nc(C)c(C)nc1C [Tetramethylpyrazine] | 106 | 108 | 92.9 (inactive) | 94.2 (inactive)
12 | COC(=O)C(N)Cc1ccc(Cl)cc1.Cl (racemic) [DL-p-Chlorophenylalanine methyl ester hydrochloride] | 97.3 | 92.3 | 107 (inactive) | 104 (inactive)
13 | CC12CCC3c4ccc(O)cc4CCC3C1CCC2=O (centres undefined) [Estrone] | 102 ± 4.7 | 99.9 ± 9.3 | 96.7 (inactive) | 101 (inactive)
14 | NC1CONC1=O [L-Cycloserine] | 102 ± 2.4 | 102 ± 2.1 | 94.5 (inactive) | 84.8 (inactive)
15 | N#CC(=C1Nc2ccccc2S1)c1ccnc(NCCc2cccnc2)n1 [JNK Inhibitor V] | 73.6 | 87.4 | 108 (inactive) | 123 (inactive)
16 | COc1ccc(C2OCC3C(c4ccc(OC)c(OC)c4)OCC23)cc1OC (centres undefined) [Eudesmine] | 102 | 104 | 97.6 (inactive) | 107 (inactive)
17 | CC(C)S(=O)(=O)N[C@H]1CCOC[C@@H]1c1ccc(-c2ccc(C#N)s2)cc1 | 100 | 98.3 | 96.5 (inactive) | 104 (inactive)
18 | NC(=O)c1ccc2[nH]ccc2c1 | 108 | 97.1 | 101 (inactive) | 94.2 (inactive)
19 | CCc1nn(CCCN2CCN(c3cccc(Cl)c3)CC2)c(=O)n1CCOc1ccccc1 | 92.2 | 95 | 95.3 (inactive) | 122 (inactive)
20 | CC(O)C1C(=O)N2C(C(=O)O)=C(SC3CNC(C(=O)N(C)C)C3)C(C)C12 (centres undefined) [Meropenem] | 105 | 98.2 | 97 (inactive) | 94.3 (inactive)
21 | NC/C=C\C(=O)O [cis-4-Aminocrotonic acid] | 105 | 100 | 98.3 (inactive) | 88.1 (inactive)
22 | CCCCCOc1ccccc1C(O)CC#CCCCC(=O)OC (centres undefined) | 103 | 106 | 93 (inactive) | 89.2 (inactive)
23 | CCOc1ccc2c(c1)C(C)=CC(C)(C)N2 [Ethoxyquin] | 100 | 104 | 96.1 (inactive) | 98.9 (inactive)
24 | O=C(O)C=Cc1cc(Br)c(Br)c(Br)c1Br [Casein Kinase II Inhibitor III, TBCA] | 98.7 | 113 | 92.9 (inactive) | 105 (inactive)
25 | C=CC(C)(O)CCC1C(=C)CCC2C(C)(C)CCCC12C (centres undefined) [Manool] | 104 | 87.8 | 99.4 (inactive) | 90.8 (inactive)
26 | CCCCCC(=O)C=CC=CCC=CCC=CCCCC(=O)O [15-Ketoeicosatetraenoic acid] | 99.5 | 102 | 94 (inactive) | 86.9 (inactive)

Row | Structure (SMILES) | cell number [1] | cell number [2] | H1.0 immunofluorescence intensity [3] | H1.0 immunofluorescence intensity [4]
27 | COc1cc2c(cc1OC)-c1cc3ccc(OC)c(OC)c3c[n+]1CC2.[Cl-] [Palmatine chloride] | 100 | 108 | 96.1 (inactive) | 88.6 (inactive)
28 | NC(C(=O)O)C1CC(Cl)=NO1 (centres undefined) [Acivicin] | 93.2 | 68.8 | 122 (active) | 108 (inactive)
29 | OC1C(O)C(O)C(O)C(O)C1O (centres undefined) [1,2,3,4,5,6-cyclohexanehexol] | 102 ± 3 | 104 ± 7.5 | 96.9 (inactive) | 92.9 (inactive)
30 | CCCCCCCCCCCCCCCC(=O)OCC=C(C)C=CC=C(C)C=CC1=C(C)CCCC1(C)C [Retinyl palmitate] | 101 | 99.2 | 93.8 (inactive) | 101 (inactive)
31 | CC(C)c1cc(C(C)C)c(-c2csc(N(CCN(C)C)Cc3cccnc3)n2)c(C(C)C)c1 | 50.7 | 55.2 | 146 (active) | 146 (active)
32 | COC(=O)C1C2CC3c4[nH]c5cc(OC)ccc5c4CCN3CC2CC(OC(=O)c2cc(OC)c(OC)c(OC)c2)C1OC (centres undefined) [Reserpine] | 99.2 | 86.3 | 101 (inactive) | 101 (inactive)
33 | CN1C2CCC1CC(OC(=O)c1c[nH]c3ccccc13)C2.Cl (centres undefined) [3-Tropanyl-indole-3-carboxylate hydrochloride] | 103 | 112 | 93.4 (inactive) | 112 (inactive)
34 | CCC1OC(=O)C(C)C(OC2CC(C)(OC)C(O)C(C)O2)C(C)C(OC2OC(C)CC(N(C)C)C2O)C(C)(OC)CC(C)C(=O)C(C)C(O)C1(C)O (centres undefined) [Clarithromycin] | 98.4 | 93 | 94.3 (inactive) | 94.6 (inactive)
35 | CNC(=O)C1OC(n2cnc3c(NCc4ccc(N)cc4)ncnc32)C(O)C1O (centres undefined) | 99.9 | 98.3 | 93.8 (inactive) | 90.6 (inactive)
36 | CC=CCC=CCCC(=O)C1OC1C(N)=O (centres undefined) [Cerulenin] | 92.6 | 91.5 | 97.8 (inactive) | 111 (inactive)
37 | COC(=O)C(=C1OC(=O)C(c2ccccc2)=C1O)c1ccccc1 [Vulpinic acid] | 98.5 | 95.3 | 89.4 (inactive) | 91.2 (inactive)
38 | CCOc1ccc(C(Nc2ccccn2)c2ccc3ccc(C)nc3c2O)cc1C (centres undefined) | 87.7 | 84.1 | 94.8 (inactive) | 115 (inactive)
39 | O=c1oc(Cl)c(Cl)c2ccccc12 [3,4-Dichloroisocoumarin] | 103 | 109 | 91.9 (inactive) | 88.1 (inactive)
40 | CCCCCCC=CC=CCCCCCCCC(=O)O [(9Z,11E)-Octadecadienoic acid] | 97.6 | 106 | 99.8 (inactive) | 100 (inactive)
41 | CCC1(O)CC(OC2CC(N(C)C)C(OC3CC(O)C(OC4CCC(=O)C(C)O4)C(C)O3)C(C)O2)c2c(cc3c(c2O)C(=O)c2c(O)cccc2C3=O)C1C(=O)OC (centres undefined) [Aclarubicin] | 83.2 | 55.5 | 129 (active) | 210 (active)
42 | CC(O)C(CO)NC(=O)C1CSSCC(NC(=O)C(N)Cc2ccccc2)C(=O)NC(Cc2ccccc2)C(=O)NC(Cc2c[nH]c3ccccc23)C(=O)NC(CCCCN)C(=O)NC(C(C)O)C(=O)N1 (centres undefined) [Octreotide] | 106 | 98.5 | 103 (inactive) | 98.9 (inactive)
43 | COc1cc(C(C)=O)cc(-c2cc(C(C)=O)cc(OC)c2O)c1O | 100 | 110 | 93.8 (inactive) | 100 (inactive)
44 | O=C(OC12CC3CC(CC(C3)C1)C2)c1ccc(NCc2cc(O)ccc2O)cc1 [1-adamantyl 4-[(2,5-dihydroxybenzyl)amino]benzoate] | 8.48 | 62.1 | 120 (inactive) | 109 (inactive)
45 | NC(=O)CC[C@H](N)C(=O)O [L-Glutamine] | 100 | 112 | 91.4 (inactive) | 105 (inactive)
46 | COc1ccc2c(c1)c(CC(=O)Nc1ccc(NC(C)=O)cc1)c(C)n2C(=O)c1ccc(Cl)cc1 [N-(4-acetamidophenyl)indomethacinamide] | 78.7 | 70.1 | 134 (active) | 149 (active)
47 | CN(c1ncccc1CNc1nc(Nc2ccc3c(c2)CC(=O)N3)ncc1C(F)(F)F)S(C)(=O)=O | 54.6 | 32.3 | 116 (inactive) | 118 (inactive)
48 | NC(N)=Nc1nc(CSCCC(N)=NS(N)(=O)=O)cs1 [Famotidine] | 102 | 102 | 94.4 (inactive) | 89.7 (inactive)
49 | C#CCn1c(=O)c2c(ncn2C)n(C)c1=O [3,7-Dimethyl-I-propargylxanthine] | 99.5 | 97.1 | 91.6 (inactive) | 93.4 (inactive)
50 | CCCn1c(=O)c2[nH]c(-c3ccc(OCC(=O)Nc4ccc(C#N)cc4)cc3)nc2n(CCC)c1=O | 105 | 114 | 96.6 (inactive) | 102 (inactive)
51 | C=C1C(=O)C23C(O)C1CCC2C12COC3(O)C(O)C1C(C)(C)CCC2O (centres undefined) [Rubescensin A] | 90.8 | 99 | 96.2 (inactive) | 100 (inactive)
